Source: PubChem BioAssay AID449762 (Southern Research Specialized Biocontainment Screening …, 2010)
The whole screen tested about 330,000 compounds, of which about 1,900 (0.58%) were called active. About 4% were inconclusive and are not listed. A selection follows. Entries with a potency or affinity are not part of this list. Unmarked numbers belong to inactive results. Rule as the data show it: inconclusive = inhibition above about 70% without an active follow-up result; inactive = below that.

assay: M. tuberculosis growth inhibition, HTS (AID 449762);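 also: bacterial growth assessed after seven days of incubation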; conditions: M. tuberculosis H37Rv growth inhibition, 7H9 media; at 25 µM; hits give high values

SMILES | inhibition
C#CCCC(=O)c1ccccc1/C=[N+](\[O-])c1ccccc1 | -2.08%
CCOC(=O)c1ccc(Nc2ccc([N+](=O)[O-])cn2)cc1 | -5.22%
COc1cccc(-c2n[nH]c(=S)n2Cc2ccco2)c1 | 8.56%
COCc1c(C(=O)N/N=C(/C)c2cccs2)nnn1-c1nonc1N | -8.26%
CCOc1ccc(NC(=O)CCC(=O)Nc2cc(OC)c(NC(=O)c3ccco3)cc2OC)cc1 | 20.8%
CCN1C(=O)[C@H]2[C@@H](c3ccc(-c4ccccc4)cc3)N[C@@](C)(C(=O)OC)[C@H]2C1=O | 1.42%
COc1cc(CCC(C)=O)ccc1OC(=O)c1c(F)cccc1Cl | 3.02%
COc1cc(/C=C/c2cc[n+](C)cc2)ccc1OCC(=O)Nc1ccccc1 | -0.02%
COc1ccc(NC(=O)COc2ccc(/C=C/c3cc[n+](C)cc3)cc2OC)cc1 | -3.55%
CCCCCCc1nc(C(N)=O)c2[nH]c(=O)n(-c3ccc(OC)cc3OC)c2n1 | 7.81%
Cc1cc(C)c(CN2CCC(n3nccc3NC(=O)C3CCOC3)CC2)cc1C (stereo not given) | -0.02%
OC1(c2cccc(C(F)(F)F)c2)CCN(Cc2nnnn2CCc2ccccc2)CC1 | 1.32%
Cc1ccc(N2Cc3ccccc3C2=N)cc1[N+](=O)[O-] | 2.11%
COc1cc(NS(=O)(=O)c2ccc(OC)c(C)c2C)c(OC)cc1Cl | -6.31%
Cc1cccc(NC(=O)CSc2cccc3cccnc23)c1 | -1.29%
O=C(CSc1cccc2cccnc12)Nc1cccc(S(=O)(=O)N2CCOCC2)c1 | -4.53%
COc1ccc(NC(=O)CN(C)C(=O)c2cc(C)on2)cc1 | 2.44%
O=C(CCC(=O)c1cccs1)OCC(=O)c1ccccc1 | 2.32%
O=C(COC(=O)c1cccs1)c1ccc2c(c1)OCCO2 | -22.5%
Cc1cc(C(=O)CSc2n[nH]c(N)n2)c(C)n1-c1cccc(F)c1 | -3.82%

SMILES | inhibition
O=C(OCC(=O)c1ccc[nH]1)C1=COCCO1 | 18.8%
Cc1c(Cl)cccc1NC(CC(=O)c1ccccc1)C(=O)OCC(=O)c1cccs1 (stereo not given) | -5.49%
COC(=O)c1ccc(-n2c(C)cc(C(=O)COC(=O)C3=COCCO3)c2C)cc1 | 48.5%
O=C(OCC(=O)c1cccs1)c1ccccc1 | -1.72%
O=C(CC(Nc1ccccc1Cl)C(=O)OCC(=O)c1cccs1)c1ccccc1 (stereo not given) | 2.88%
COCCCn1c(SCC(=O)N2CCOCC2)nc2cc(Cl)ccc2c1=O | -3.72%
CCOC(=O)CNC(=S)N(Cc1ccccc1)Cc1cccs1 | 2.83%
O=C(CN(Cc1ccccc1Cl)C(=O)c1csnn1)NCCc1ccccc1 | 4.65%
Cc1occc1C(=O)Nc1ccccc1C#N | -1.21%
CC(C)CCOC(=O)C1[C@H]2C(=O)N(Cc3cccs3)C[C@]23C=C[C@H]1O3 (stereo not given in full) | 0.09%
O=c1c2ccccc2ncn1-c1ccc([N+](=O)[O-])cc1[N+](=O)[O-] | 4.34%
O=[N+]([O-])c1ccccc1-n1cnc2ccccc21 | 8.38%
COc1cc(C(=O)OCC(=O)NCc2ccccc2)cc(NC(=O)c2ccco2)c1OC | 6.91%
C1=C(c2ccccc2)CCN(c2ncnc3nc[nH]c23)C1 | 1.26%
COc1ccccc1-n1c(N)c(C(N)=O)sc1=S | -2.51%
CC(=O)c1ccc(OC(=O)CCc2nc3ccccc3s2)cc1 | -3.41%
COC(=O)N1CCN(c2ccc(Cl)c(Cl)c2)CC1 | -0.8%
CCOC(=O)N1CCN(c2ccc(Cl)c(Cl)c2)CC1 | -2.84%
N#CCCn1cc(C(=O)Nc2ccc(C(=O)O)cc2)c(-c2cc3ccccc3o2)n1 | -8.4%
CC(C)n1cnc2c(Nc3cccc(Cl)c3)nc(NCCCO)nc21 | 27%

SMILES | inhibition
CC(C)C[C@H](CO)Nc1nc(Nc2cccc(Cl)c2)c2ncn(C(C)C)c2n1 | 62.4%
CC(C)(C)n1nnnc1CN1CCSCC1 | 1.25%
COC(=O)c1cc(NC2c3ncccc3C(=O)N2Cc2ccccc2)cc(C(=O)OC)c1 (stereo not given) | 2.2%
CCOC(=O)c1nnn(-c2nonc2-c2ccccc2)c1C | 7.53%
CCOC(=O)c1sc2nc3n(c(=O)c2c1C)CCC3 | -4.9%
Cc1c(C(=O)O)sc2nc3n(c(=O)c12)CCC(C)CC3 (stereo not given) | -4.08%
COc1ccc(-c2cc(NCc3ccccn3)n3ncnc3n2)cc1 | 65.8%
COc1ccc(-c2cc(NCCc3ccncc3)n3ncnc3n2)cc1 | -2.4%
COc1ccc(NC(=O)Cn2c(=O)n(-c3ccc(OC)cc3OC)c(=O)c3c(C)c(C)sc32)cc1 | -0.67%
CC(C)N(CC(N)=O)c1ccc(S(=O)(=O)N2CCCC2)cn1 | -5.77%
NC(=O)C1CCN(C(=O)COc2ccc3ccc(=O)oc3c2)CC1 | -9.39%
CCOC(=O)C1=C(C)Nc2nc(SC)nn2C1c1ccc(C(=O)OC)cc1 (stereo not given) | -5.54%
CCOC(=O)C1=C(C)Nc2nc(SCC)nn2C1c1ccc(OC)cc1 (stereo not given) | 5.22%
O=C(NCc1ccccc1)c1nccnc1CO | 0.4%
CN(C)S(=O)(=O)c1ccc(C(=O)NCc2nnc(SCC(=O)c3ccccc3)o2)cc1 | -10.3%
COc1cc(O)c(C(CCN2CCCC(C)C2)c2cc(OC)c(OC)c(OC)c2)c(OC)c1 (stereo not given) | -1.23%
Cc1ccc(-c2nc3ccccc3s2)cc1NC(=O)c1cc(-n2cnnc2)ccc1Cl | 3.06%
O=C(Nc1ccc(-c2nc3ccccc3s2)cc1)c1cc(-n2cnnc2)ccc1Cl | -1.18%
Cc1cc(C)c(NC(=O)Cn2ncc3ccccc32)c(C)c1 | -0.59%
COC(=O)c1ccc(OC(=O)c2cccs2)cc1 | 19.3%
